Laboratory results from the supplement of paper PMC7765376.
Counter-ions that a name gives are not always drawn. In all, about 1,500 compounds were measured (“Excess HSA synergy score (sum over dose matrix of excess over highest single agent)”: median about 43, lowest 2% from about -900 on). For the sample, the lowest values were picked, then their nearest neighbours and some compounds at random.

Tested on: PEO-1
Assay: Excess HSA synergy score (sum over dose matrix of excess over highest single agent) (score (summed % response)); higher = less synergy / more antagonism (negative = synergy)
Details: 72 h, read-out: viability/apoptosis luminescence (CellTiter-Glo or Caspase3-Glo / not stated per table)
[1] = matrix design: 6x6, 5-fold dilutions (primary screen)
[2] = matrix design: 10x10, 9-step dilutions (confirmatory)

SMILES | Excess HSA synergy score [1] | Excess HSA synergy score [2]
NC(=O)c1cccc(-c2cccc(OC(=O)NC3CCCCC3)c2)c1 + CC[C@H](NC(=O)[C@H](C)NC)C(=O)N1C[C@@H](O)C[C@H]1Cc1c(-c2[nH]c3cc(F)ccc3c2C[C@@H]2C[C@H](O)CN2C(=O)[C@H](CC)NC(=O)[C@H](C)NC)[nH]c2cc(F)ccc12 [Birinapant] | 46.3 | –
COc1ccc(OC)c(-c2nnc3ccc(-c4ccc(OC)c(O[C@@H]5CCOC5)c4)nn23)c1 + CC[C@H](NC(=O)[C@H](C)NC)C(=O)N1C[C@@H](O)C[C@H]1Cc1c(-c2[nH]c3cc(F)ccc3c2C[C@@H]2C[C@H](O)CN2C(=O)[C@H](CC)NC(=O)[C@H](C)NC)[nH]c2cc(F)ccc12 [Birinapant] | -150 | –
Cc1[nH]c(/C=C2\C(=O)Nc3ccc(S(=O)(=O)Cc4c(Cl)cccc4Cl)cc32)c(C)c1C(=O)N1CCC[C@@H]1CN1CCCC1 + CC[C@H](NC(=O)[C@H](C)NC)C(=O)N1C[C@@H](O)C[C@H]1Cc1c(-c2[nH]c3cc(F)ccc3c2C[C@@H]2C[C@H](O)CN2C(=O)[C@H](CC)NC(=O)[C@H](C)NC)[nH]c2cc(F)ccc12 [Birinapant] | -132 | –
CCC1=C[C@@H]2CN(C1)Cc1c([nH]c3ccccc13)[C@@](C(=O)OC)(c1cc3c(cc1OC)N(C)[C@H]1[C@@](O)(C(=O)OC)[C@H](OC(C)=O)[C@]4(CC)C=CCN5CC[C@]31[C@@H]54)C2 [Vinorelbine] + CC[C@H](NC(=O)[C@H](C)NC)C(=O)N1C[C@@H](O)C[C@H]1Cc1c(-c2[nH]c3cc(F)ccc3c2C[C@@H]2C[C@H](O)CN2C(=O)[C@H](CC)NC(=O)[C@H](C)NC)[nH]c2cc(F)ccc12 [Birinapant] | 91.9 | –
CCC(C)SSc1ncc[nH]1 (configuration not stated) + CC[C@H](NC(=O)[C@H](C)NC)C(=O)N1C[C@@H](O)C[C@H]1Cc1c(-c2[nH]c3cc(F)ccc3c2C[C@@H]2C[C@H](O)CN2C(=O)[C@H](CC)NC(=O)[C@H](C)NC)[nH]c2cc(F)ccc12 [Birinapant] | 79.6 | –
CN1CCC(COc2cnc(-c3cccc(Cn4nc(-c5cccc(C#N)c5)ccc4=O)c3)nc2)CC1 + CC[C@H](NC(=O)[C@H](C)NC)C(=O)N1C[C@@H](O)C[C@H]1Cc1c(-c2[nH]c3cc(F)ccc3c2C[C@@H]2C[C@H](O)CN2C(=O)[C@H](CC)NC(=O)[C@H](C)NC)[nH]c2cc(F)ccc12 [Birinapant] | 19.6 | –
COc1cccc2c1C(=O)c1c(O)c3c(c(O)c1C2=O)C[C@@](O)(C(=O)CO)C[C@@H]3O[C@H]1C[C@H](N)[C@H](O[C@@H]2CCCCO2)[C@H](C)O1 [Pirarubicin] + CC[C@H](NC(=O)[C@H](C)NC)C(=O)N1C[C@@H](O)C[C@H]1Cc1c(-c2[nH]c3cc(F)ccc3c2C[C@@H]2C[C@H](O)CN2C(=O)[C@H](CC)NC(=O)[C@H](C)NC)[nH]c2cc(F)ccc12 [Birinapant] | -150 | –
Nc1ccc(-c2ccc3ncc4ccc(=O)n(-c5cccc(C(F)(F)F)c5)c4c3c2)cn1 [Torin-2] + CC[C@H](NC(=O)[C@H](C)NC)C(=O)N1C[C@@H](O)C[C@H]1Cc1c(-c2[nH]c3cc(F)ccc3c2C[C@@H]2C[C@H](O)CN2C(=O)[C@H](CC)NC(=O)[C@H](C)NC)[nH]c2cc(F)ccc12 [Birinapant] | -80.4 | -999
CO[C@@H]1[C@H](N(C)C(=O)c2ccccc2)C[C@H]2O[C@]1(C)n1c3ccccc3c3c4c(c5c6ccccc6n2c5c31)C(=O)NC4=O [Stauprimide] + CC[C@H](NC(=O)[C@H](C)NC)C(=O)N1C[C@@H](O)C[C@H]1Cc1c(-c2[nH]c3cc(F)ccc3c2C[C@@H]2C[C@H](O)CN2C(=O)[C@H](CC)NC(=O)[C@H](C)NC)[nH]c2cc(F)ccc12 [Birinapant] | 168 | –
COc1cc(-c2nn([C@H]3CC[C@H](N4CCN(C(C)=O)CC4)CC3)c3ncnc(N)c23)ccc1NC(=O)c1cc2ccccc2n1C + CC[C@H](NC(=O)[C@H](C)NC)C(=O)N1C[C@@H](O)C[C@H]1Cc1c(-c2[nH]c3cc(F)ccc3c2C[C@@H]2C[C@H](O)CN2C(=O)[C@H](CC)NC(=O)[C@H](C)NC)[nH]c2cc(F)ccc12 [Birinapant] | 112 | –
Cn1cc(-c2ccc3nnc(Sc4ccc5ncccc5c4)n3n2)cn1 + CC[C@H](NC(=O)[C@H](C)NC)C(=O)N1C[C@@H](O)C[C@H]1Cc1c(-c2[nH]c3cc(F)ccc3c2C[C@@H]2C[C@H](O)CN2C(=O)[C@H](CC)NC(=O)[C@H](C)NC)[nH]c2cc(F)ccc12 [Birinapant] | 117 | –
c1ccc(CNc2nc(NCc3ccccc3)c3ccccc3n2)cc1 + CC[C@H](NC(=O)[C@H](C)NC)C(=O)N1C[C@@H](O)C[C@H]1Cc1c(-c2[nH]c3cc(F)ccc3c2C[C@@H]2C[C@H](O)CN2C(=O)[C@H](CC)NC(=O)[C@H](C)NC)[nH]c2cc(F)ccc12 [Birinapant] | -180 | –
CC(=O)[C@]1(O)Cc2c(O)c3c(c(O)c2[C@@H](O[C@H]2C[C@H](N)[C@H](O)[C@H](C)O2)C1)C(=O)c1ccccc1C3=O [Idarubicin hydrochloride] + CC[C@H](NC(=O)[C@H](C)NC)C(=O)N1C[C@@H](O)C[C@H]1Cc1c(-c2[nH]c3cc(F)ccc3c2C[C@@H]2C[C@H](O)CN2C(=O)[C@H](CC)NC(=O)[C@H](C)NC)[nH]c2cc(F)ccc12 [Birinapant] | -126 | -1080
CN1CCCN(C(=O)c2cccc(-c3ccc(/C=C4/C(=O)Nc5ccc(Cl)cc54)o3)c2)CC1 + CC[C@H](NC(=O)[C@H](C)NC)C(=O)N1C[C@@H](O)C[C@H]1Cc1c(-c2[nH]c3cc(F)ccc3c2C[C@@H]2C[C@H](O)CN2C(=O)[C@H](CC)NC(=O)[C@H](C)NC)[nH]c2cc(F)ccc12 [Birinapant] | 92.9 | -1060
Nc1cc(C(F)(F)F)c(-c2cc(N3CCOCC3)nc(N3CCOCC3)n2)cn1 + CC[C@H](NC(=O)[C@H](C)NC)C(=O)N1C[C@@H](O)C[C@H]1Cc1c(-c2[nH]c3cc(F)ccc3c2C[C@@H]2C[C@H](O)CN2C(=O)[C@H](CC)NC(=O)[C@H](C)NC)[nH]c2cc(F)ccc12 [Birinapant] | 242 | –
CCC(=O)N1CCN(c2ccc(-n3c(=O)ccc4cnc5ccc(-c6cnc7ccccc7c6)cc5c43)cc2C(F)(F)F)CC1 [Torin-1] + CC[C@H](NC(=O)[C@H](C)NC)C(=O)N1C[C@@H](O)C[C@H]1Cc1c(-c2[nH]c3cc(F)ccc3c2C[C@@H]2C[C@H](O)CN2C(=O)[C@H](CC)NC(=O)[C@H](C)NC)[nH]c2cc(F)ccc12 [Birinapant] | -195 | –
O=c1cc(-c2ccccc2)oc2cc(O)cc(O)c12 [5,7-Dihydroxyflavone] + CC[C@H](NC(=O)[C@H](C)NC)C(=O)N1C[C@@H](O)C[C@H]1Cc1c(-c2[nH]c3cc(F)ccc3c2C[C@@H]2C[C@H](O)CN2C(=O)[C@H](CC)NC(=O)[C@H](C)NC)[nH]c2cc(F)ccc12 [Birinapant] | -131 | –
CCOC(=O)[C@@H](N)CCC(=O)N[C@@H](CSCc1ccccc1)C(=O)N[C@@H](C(=O)OCC)c1ccccc1 [Ezatiostat] + CC[C@H](NC(=O)[C@H](C)NC)C(=O)N1C[C@@H](O)C[C@H]1Cc1c(-c2[nH]c3cc(F)ccc3c2C[C@@H]2C[C@H](O)CN2C(=O)[C@H](CC)NC(=O)[C@H](C)NC)[nH]c2cc(F)ccc12 [Birinapant] | 49.2 | –
COc1cc(OC)cc(-c2ccc3ncc4ccc(=O)n(-c5ccc(N6CCNCC6)c(C(F)(F)F)c5)c4c3c2)c1 + CC[C@H](NC(=O)[C@H](C)NC)C(=O)N1C[C@@H](O)C[C@H]1Cc1c(-c2[nH]c3cc(F)ccc3c2C[C@@H]2C[C@H](O)CN2C(=O)[C@H](CC)NC(=O)[C@H](C)NC)[nH]c2cc(F)ccc12 [Birinapant] | 160 | –
CNc1nccc(-c2cccnc2Oc2cc(C(=O)Nc3cccc(C(F)(F)F)c3)ccc2C)n1 + CC[C@H](NC(=O)[C@H](C)NC)C(=O)N1C[C@@H](O)C[C@H]1Cc1c(-c2[nH]c3cc(F)ccc3c2C[C@@H]2C[C@H](O)CN2C(=O)[C@H](CC)NC(=O)[C@H](C)NC)[nH]c2cc(F)ccc12 [Birinapant] | 73.8 | –
CS(=O)(=O)Oc1ccc2c(NC(N)=O)c(C(=O)c3ccc(Cl)cc3Cl)oc2c1 [Lirimilast] + CC[C@H](NC(=O)[C@H](C)NC)C(=O)N1C[C@@H](O)C[C@H]1Cc1c(-c2[nH]c3cc(F)ccc3c2C[C@@H]2C[C@H](O)CN2C(=O)[C@H](CC)NC(=O)[C@H](C)NC)[nH]c2cc(F)ccc12 [Birinapant] | -20.9 | –
Cc1[nH]c(/C=C2\C(=O)Nc3ccc(S(=O)(=O)N(C)c4cccc(Cl)c4)cc32)c(C)c1C(=O)N1CCN(C)CC1 + CC[C@H](NC(=O)[C@H](C)NC)C(=O)N1C[C@@H](O)C[C@H]1Cc1c(-c2[nH]c3cc(F)ccc3c2C[C@@H]2C[C@H](O)CN2C(=O)[C@H](CC)NC(=O)[C@H](C)NC)[nH]c2cc(F)ccc12 [Birinapant] | -71.9 | –
COc1cc2c(Nc3ccc(Cl)c(Cl)c3F)ncnc2cc1OC[C@@H]1C[C@@H]2CN(C)C[C@@H]2C1 + CC[C@H](NC(=O)[C@H](C)NC)C(=O)N1C[C@@H](O)C[C@H]1Cc1c(-c2[nH]c3cc(F)ccc3c2C[C@@H]2C[C@H](O)CN2C(=O)[C@H](CC)NC(=O)[C@H](C)NC)[nH]c2cc(F)ccc12 [Birinapant] | -5.11 | –
COc1cccc2c1C(=O)c1c(O)c3c(c(O)c1C2=O)C[C@@](O)(C(C)=O)C[C@@H]3O[C@H]1C[C@H](N)[C@H](O)[C@H](C)O1 [Daunorubicin] + CC[C@H](NC(=O)[C@H](C)NC)C(=O)N1C[C@@H](O)C[C@H]1Cc1c(-c2[nH]c3cc(F)ccc3c2C[C@@H]2C[C@H](O)CN2C(=O)[C@H](CC)NC(=O)[C@H](C)NC)[nH]c2cc(F)ccc12 [Birinapant] | -171 | –
